PubChem BioAssay (NCATS)
Records with an inconclusive call do not appear. Activity calls are given as the source filed them. Unless noted, calls follow the shape of the dose curve; as a rule, active = well fitted curve in the direction sought with a large enough effect; inconclusive = small, poorly fitted or top-dose-only effect, or another doubt; inactive = no such curve, though single readings can be large; an effect the other way counts as inactive or inconclusive.

Experiments:
[1] = biological target: Aldehyde dehydrogenase, mitochondrial (Homo sapiens) (UniProt P05091); assay: qHTS for Inhibitors of the Aldehyde Dehydrogenase Family (ALDH2) Confirmatory screens (AID 2061303; active = well fitted inhibition curve with a large enough effect; title and protocol of this record describe different tests; also: nearly all actives have a fitted effect of over 45% in size; also: potency is read from the fitted curve at half-maximal effect)
[2] = qHTS for Inhibitors of the Aldehyde Dehydrogenase Family (ALDH1A2, ALDH1A3, ALDH2, ALDH3A1) (AID 2061307); also: nearly all actives have a fitted effect of over 50% in size; as to Potency: test system not described further here; potency is read from the fitted curve at half-maximal effect
[3] = biological target: Aldehyde dehydrogenase, mitochondrial (Homo sapiens) (UniProt P05091); assay: qHTS for Inhibitors of the Aldehyde Dehydrogenase Family (ALDH2) Primary screen (AID 2061308); also: nearly all actives have a fitted effect of over 55% in size; also: potency is read from the fitted curve at half-maximal effect
[4] = biological target: Retinaldehyde dehydrogenase 3 (Homo sapiens) (UniProt P47895); assay: qHTS for Inhibitors of the Aldehyde Dehydrogenase Family (ALDH1A3) Confirmatory screens (AID 2061311); also: nearly all actives have a fitted effect of over 60% in size; also: potency is read from the fitted curve at half-maximal effect
[5] = biological target: Retinaldehyde dehydrogenase 3 (Homo sapiens) (UniProt P47895); assay: qHTS for Inhibitors of the Aldehyde Dehydrogenase Family (ALDH1A3) Primary screen (AID 2061315); also: potency is read from the fitted curve at half-maximal effect
[6] = biological target: Aldehyde dehydrogenase 1A1 (Homo sapiens) (UniProt P00352); assay: qHTS for Inhibitors of the Aldehyde Dehydrogenase Family (ALDH1A1) Confirmatory screens (AID 2061316); also: nearly all actives have a fitted effect of over 65% in size; also: potency is read from the fitted curve at half-maximal effect
[7] = biological target: Retinal dehydrogenase 2 (Homo sapiens) (UniProt O94788); assay: qHTS for Inhibitors of the Aldehyde Dehydrogenase Family (ALDH1A2) Confirmation screens (AID 2061314); also: nearly all actives have a fitted effect of over 65% in size; also: potency is read from the fitted curve at half-maximal effect
[8] = biological target: Retinaldehyde dehydrogenase 3 (Homo sapiens) (UniProt P47895); assay: qHTS for Inhibitors of the Aldehyde Dehydrogenase Family (ALDH1A3) Validation screen (AID 2061312); also: nearly all actives have a fitted effect of over 45% in size
[9] = BET inhibitor-based combinations targeting novel dependencies in MECOM-rearranged (r) AML: AML-191 cell line (AID 2202236; also: potency is read from the fitted curve at half-maximal effect; nearly all actives have a fitted effect of over 35% in size)
Method in brief: (§1)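 Each compound was tested at eleven concentrations on cells seeded at 500/well. After two days' incubation, ATP-based luminescence reported viability; responses relative to DMSO and blank wells yielded AUC and cell-line-centred Z-AUC.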

[10] = BET inhibitor-based combinations targeting novel dependencies in MECOM-rearranged (r) AML: AML-194 cell line (AID 2202237; also: potency is read from the fitted curve at half-maximal effect; nearly all actives have a fitted effect of over 40% in size)
Method in brief: as §1

Measured: Potency

COc1cccc(C2c3c(ncn(-c4ccccc4C#N)c3=N)Oc3ccc4ccccc4c32)c1 (stereo unspecified)
active: [4] 25.2 µM
inactive: [1] | [2] | [3] | [5]

CN(C)CCCNc1ncnc2ccc(-c3ccc4c(c3)OCO4)cc12
inactive: [1] | [2] | [3] | [4] | [5] | [6]

Cc1cccc(C[C@H](C(=O)O)N2C(=O)c3ccc(C(=O)O)cc3C2=O)c1
inactive: [1] | [2] | [3] | [4] | [5] | [6]

Cc1ccc(Nc2nc(C#N)nc(NC3CCCC3)n2)cc1
inactive: [1] | [2] | [3] | [4] | [5]

CCOC(=O)c1cccc(-n2cccc2/C=C2\NC(=O)N(CC(=O)O)C2=O)c1
inactive: [1] | [2] | [3] | [4] | [5]

CC(C)(C)CNc1nc(C#N)nc(Nc2ccccc2)n1
active: [2] 12.7 µM
inactive: [1] | [3] | [4] | [5]

O=C(O)c1ccc(-n2cccc2/C=C2\SC(=O)N(Cc3ccccc3Cl)C2=O)cc1
inactive: [1] | [3] | [5]
active: [2] 7.12 µM | [7] 5.65 µM

CC1(C)SCCN(S(=O)(=O)c2ccc(Oc3ccncc3)cc2)[C@H]1C(=O)NO
inactive: [1] | [2] | [3] | [7]

O=C(Nc1ccc(Cl)c(Cl)c1)Nc1ccc(-c2ccncc2)s1
inactive: [1] | [2] | [3] | [7] | [5]
active: [6] 8.96 µM

CC(=O)N1CCN(C(=S)Nc2cc(C)ccn2)CC1
inactive: [1] | [2] | [3] | [7] | [5]

O=C(Nc1ccc(Cl)c(Cl)c1)Nc1nnc(NC2CCNCC2)s1
inactive: [1] | [2] | [3] | [6]
active: [4] 11.3 µM

CCN(CC)CCOc1ccc(/C(=C(\Cl)c2ccccc2)c2ccccc2)cc1
active: [9] 18.6 µM | [10] 23.5 µM
inactive: [1] | [2] | [3] | [8] | [7] | [5] | [6]

COc1ccc(-c2nc3ccccc3c(=O)n2Cc2ccc(CNC(=O)CO)cc2)cc1COc1ccc(NC(C)=O)cc1
inactive: [1] | [3]
active: [2] 8.96 µM | [7] 15.9 µM

CCCCNc1nc(C#N)nc(Nc2ccccc2)n1
inactive: [3] | [7] | [5]
active: [1] 2.51 µM | [2] 0.501 µM

O=C(NCCc1nc2ccccc2n1CCOc1cccc(Br)c1)C1CCCCC1
inactive: [1] | [2] | [3] | [7] | [5]

CC1(C)S[C@@H]2[C@H](NC(=O)[C@H](NC(=O)N3CCN(S(C)(=O)=O)C3=O)c3ccccc3)C(=O)N2[C@H]1C(=O)O
inactive: [1] | [2] | [3] | [8] | [7] | [5] | [6]

O=C(Nc1cccc([S+](=O)([O-])Nc2ccccc2F)c1)c1ccccc1
inactive: [1] | [2] | [3] | [7] | [5] | [6]

CC(C)c1ccccc1-c1nc2c(c(NCc3ccc(-c4cccnc4)cc3)n1)CCNC2
inactive: [1] | [2] | [3] | [7] | [5] | [6]

Cc1cc2c(s1)c(C=O)c(C(=O)NCc1ccccc1F)n2C
inactive: [1] | [3] | [7] | [5]
active: [2] 1.27 µM

O=C1c2ccccc2NC(c2ccc(Br)o2)N1O (stereo unspecified)
active: [1] 5.04 µM | [2] 10.1 µM | [3] 1.41 µM | [4] 7.12 µM | [6] 1.79 µM

CC(=O)Nc1ccc(OC2=NS(=O)(=O)c3ccccc32)cc1
inactive: [1] | [2] | [3] | [7] | [5] | [6]

S=C(Nc1cc(Cl)ccn1)N1CCN(c2cccc(Cl)c2Cl)CC1
active: [1] 15.8 µM | [2] 3.98 µM | [7] 25.2 µM | [6] 3.18 µM
inactive: [3] | [5]

O=C(Nc1ncc(Cc2ccc(C(F)(F)F)cc2)s1)c1ncc(-c2ccccc2)[nH]1
inactive: [1] | [2] | [3] | [7] | [5]

CCCCN(C)C(=O)Cn1nc(-c2ccncc2)ccc1=O
inactive: [1] | [2] | [3] | [7] | [5]

O=C1NS(=O)(=O)c2cc(Br)ccc21
inactive: [1] | [2] | [3] | [7] | [5] | [6]

CN1CCN(C2CCN(Cc3ccc(O)c4ncccc34)CC2)CC1
inactive: [1] | [2] | [3] | [7]

CCc1c(C)sc(NC(=O)C2CCCCC2C(=O)O)c1C(N)=O (stereo unspecified)
inactive: [1] | [2] | [3] | [7] | [5]

COc1ccc(CN(Cc2ccccc2)C(=O)c2ccccc2O)cc1
inactive: [1] | [2] | [3] | [7] | [5]

Cc1cc(C)cc(C(=O)NOCCCCCC(=O)NO)c1
active: [5] 6.31 µM
inactive: [1] | [2] | [3] | [7]
